The values that follow come from PubChem BioAssay (Tox21).

Several values for one entry are separate records, joined by “and”; a condition that tells them apart may be missing. Identical values can stand only once. Inconclusive results are not listed. A call without a number means that no potency is given here. A structure can be active in one record and inactive in another. Activity calls are given as the source filed them. The call rests on the fitted dose curve; in most records, active means well fitted cell-killing curve with a large enough effect in the repeat runs; inconclusive means weak or mixed curves; inactive means no such curve, though single readings can be large or run the other way.
Potency means the concentration at half of the fitted maximal effect.

The assay is described as follows: qHTS assay for identifying genotoxic compounds that show differential cytotoxicity against isogenic chicken DT40 cell lines with known DNA damage response pathways - Rad54/Ku70 mutant cell line (AID 743015). Further: nearly all actives have a fitted effect of over 60% in size. The following applies: DT40 Rad54/Ku70 mutant viability, CellTiter-Glo, 40 h; series mostly up to 66.8 µM; activity change, negative = cytotoxicity: at the top concentration. From the text: National Center for Advancing Translational Sciences [NCATS]
NIH Chemical Genomics Center [NCGC]
U.S. Environmental Protection Agency [EPA]
National Institutes of Environmental Health Sciences [NIEHS]
National Toxicology Program [NTP]
U.S. Food and Drug Administration [FDA]
DNA repair pathways play a critical role in cellular homeostasis by repairing DNA damage induced by endogenous processes and xenobiotics. Isogenic chicken DT40 cell lines deficient in different DNA repair pathways can be used to identify genotoxic compounds and aid in characterizing the nature of the DNA damage induced. Two DNA repair-deficient cell lines with disrupted genes, Rad54/Ku70 or Rev3, were used to screen the Tox21 10K compound library. Possible genotoxicity was based on the presence of a significant increase in cytotoxicity in one or more of the DNA repair-deficient cell lines compared to that observed in the parental DNA repair-proficient cell line. CellTiter Glo viability assay (Promega, Madison, WI) was used to measure cell viability in these cells after compound treatment. This assay includes the data from the Rad54/Ku70 mutant cell line.
Tox21 Assay Protocol Summary:
300 DT40 mutant cells in 5 uL/well were dispensed into white, solid-bottom 1536-well plates using a Multidrop Combi (ThermoFisher Scientific, Waltham, MA) dispenser. After the assay plates were incubated at 37 C/5% CO2 for approximately 0.5 hour, 23 nL of compounds dissolved in DMSO, positive controls or DMSO only was transferred into the assay plate by a pintool work station (Kalypsys, San Diego, CA). The assay plates were incubated at 37 C/5% CO2 for 40 hours. After 5 uL per well of CellTiter-Glo reagent was added into each well of the assay plates, the plates were incubated for 30 min at room temperature and the luminescence intensity of the plates was measured using a ViewLux (PerkinElmer, Shelton, CT) plate reader.
For orientation: qHTS replaces the single test concentration by a dilution series.
With `COc1ccc(OC)cc1`, the Potency entry was “inactive”.

On to `CCOCC(=O)O`, for which the Potency entry is “inactive”.

On to `CC(=O)OCCOC(C)=O`, for which the Potency entry is “inactive”.

`CC(C)(C#N)c1cc(Cn2cncn2)cc(C(C)(C)C#N)c1`: the Potency entry is “inactive”.

Regarding `CCCCCCCCCCO`, the Potency entry was “inactive”.

With `CC(C)(C)c1cc(Cc2cc(C(C)(C)C)c(O)c(C(C)(C)C)c2)cc(C(C)(C)C)c1O`, the Potency entry is “inactive and 54.5 µM (active)”.

With `OCc1ccccc1`, the Potency result is “inactive”.

Consider `NCCCCCCN`, for which the Potency entry was “inactive”.

With `C=CCc1ccc(OC)c(OC)c1`, the Potency result is “inactive”.

For `CCCCCCCCCCCC(=O)OC`, the Potency entry was “inactive”.

On to `CC1(C)OC[C@@H]2O[C@@]3(C(=O)O)OC(C)(C)O[C@H]3[C@@H]2O1`, for which the Potency result was “inactive”.

`CN(C)c1ccc(O)c2c1C[C@H]1C[C@H]3[C@H](N(C)C)C(=O)C(C(N)=O)=C(O)[C@@]3(O)C(=O)C1=C2O`: the Potency is 23.7 µM (active) [middle of 4 runs].

Regarding `CCOCCOCCOCCO`, the “activity change, negative = cytotoxicity” value is 10.6% [at 95.1 µM] (inactive).

Turning to `CN(C)c1ccc(Cc2ccc(N(C)C)cc2)cc1`, the Potency was 61.4 µM (active) and 24.3 µM (active).

With `CC(=O)OC1CC(C)OC(C)O1` (stereo not given), the Potency entry was “inactive”.

For the compound `Cc1ccc([N+](=O)[O-])cc1S(=O)(=O)O`, the Potency result is “inactive”.

With `C=C(C)[C@H]1CC=C(C)C(=O)C1`, the Potency result was “inactive”.

Turning to `CCCCCCCC=O`, the Potency result is “inactive”.

For `Clc1ccccn1`, the Potency entry is “inactive”.

Consider `CCCCCCC=O`, for which the Potency entry is “inactive and 43.3 µM (active)”.

With `CC(=O)c1ccc(O)cc1`, the Potency result is “inactive”.

With `CC(CCO)CC(C)(C)C` (stereo not given), the Potency result was “inactive”.

Consider `CSc1ccc(Cl)cc1`, for which the Potency result is “inactive”.

As for `C=CC[N+](C)(C)CC=C`, the Potency result was “inactive”.

For the compound `O=S(=O)(O)c1ccccc1`, the Potency result was “inactive”.

As to `O=C(O)CCCCCCCCC(=O)O`, the Potency entry was “inactive”.

Regarding `C=CC(C)CCCC(C)(C)O` (stereo not given), the “activity change, negative = cytotoxicity” value is 2.09% (inactive).

As for `CCCOC(=O)c1ccccc1`, the Potency entry is “inactive”.

Take `O=C(O)c1ccc(S(=O)(=O)N(Cl)Cl)cc1`: the Potency entry was “inactive and 24.5 µM (active)”.

For the compound `COCCOC(=O)c1ccccc1C(=O)OCCOC`, the Potency entry is “inactive”.

On to `CC1(C)NC(=O)NC1=O`, for which the Potency entry is “inactive”.

For `CCCCCCCCCCN`, the “activity change, negative = cytotoxicity” value is 13.3% [at 95.1 µM] (inactive).

For `COc1ccccc1OCC(O)CO` (stereo not given), the Potency entry is “inactive”.

In the case of `NC(=S)NNC(N)=S`, the Potency result was “inactive”.

Consider `COc1ccc(C)cc1N`, for which the Potency entry is “inactive”.

On to `O=C(OCC1CCC2OC2C1)C1CCC2OC2C1` (stereo not given), for which the “activity change, negative = cytotoxicity” value was -3.78% [at 95.1 µM] (inactive).

In the case of `COc1cc(OC)c(C(=O)CCCN2CCCC2)c(OC)c1`, the Potency result was “inactive”.

Consider `COc1ccc(CCC(C)=O)cc1`, for which the “activity change, negative = cytotoxicity” value is 2.01% (inactive).

With `CC(=O)CC(C)(C)O`, the Potency entry was “inactive”.

Take `CC1(C)CC(N)CC(C)(CN)C1` (stereo not given): the Potency result was “inactive”.
